# Values joined by “and” are separate entries in the source; they are usually repeats but may differ in a detail not shown here. Equal entries are not always repeated. Records with an inconclusive call do not appear. Entries that show only a call come without a potency. Active and inactive are the calls of the source. The call rests on the fitted dose curve.
# Assay: qHTS assay to identify small molecule antagonists of the estrogen receptor alpha (ER-alpha) signaling pathway using the BG1 cell line (AID 743080);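 further: BG1 cells stimulated with 17beta-estradiol alongside compound; nearly all actives have a fitted effect of over 25% in size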
# Details: BG1Luc4E2 ERE-luciferase antagonist mode, luminescence; series mostly up to 70.3 µM
# Excerpt: National Center for Advancing Translational Sciences [NCATS]
# NIH Chemical Genomics Center [NCGC]
# U.S. Environmental Protection Agency [EPA]
# National Institutes of Environmental Health Sciences [NIEHS]
# National Toxicology Program [NTP]
# U.S. Food and Drug Administration [FDA]
# Estrogen receptor (ER), a nuclear hormone receptor, plays an important role in development, metabolic homeostasis and reproduction. Endocrine disrupting chemicals (EDCs) and their interactions with steroid hormone receptors like ER causes disruption of normal endocrine function. Therefore, it is important to understand the effect of environmental chemicals on the ER signaling pathway. To identify ER antagonists, BG1-Luc-4E2 cell line (provided by Dr. Michael Denison from University of California) has been used to screen the Tox21 10K compound library. BG1Luc4E2 cell line endogenously expresses full-length ER-alpha and is stably transfected with a plasmid containing four estrogen responsive elements (ERE) upstream of a luciferase reporter gene.
# Tox21 Assay Protocol Summary:
# BG1-Luc-4E2 cells were cultured in phenol red free assay medium containing 10% charcoal stripped FBS for 5 days before the assay was performed. The cells were dispensed at 4,000 cells/4 uL of assay medium per well into white wall/solid-bottom 1536-well plates using a Multidrop Combi (ThermoFisher Scientific, Waltham, MA) dispenser. The assay plates were incubated at a 37C and 5% CO2 for 24 h, and then 23 nL of compounds dissolved in DMSO, positive controls or DMSO only was transferred to the assay plate using a Pintool station (Kalypsys, San Diego, CA), followed by addition of 1 uL of 17beta-estradiol in assay medium using a Flying Reagent Dispenser (Aurora Discovery, San Diego, CA). After the plates were incubated at 37 C and 5% CO2 for 21.5 h, 1 uL of CellTiter-Fluor reagent (Promega, Madison, WI) of measuring cytotoxicity was added using Flying Reagent Dispenser (FRD) to each well. The assay plates were incubated at 37 C and 5% CO2 for additional 30 min and the fluorescence intensity was quantified by a ViewLux plate reader (PerkinElmer, Shelton, CT). For measuring luciferase reporter gene activity, 4 uL of ONE-Glo reagent (Promega) was added to each plate using an FRD and luminescence was quantified by a ViewLux plate reader after 30 min incubation at room temperature.
# Potency means the concentration at half of the fitted maximal effect.
row,SMILES,Potency
1,COc1cc(Cl)c(OC)cc1Cl,inactive
2,OCCCBr,inactive
3,O=C(NCc1cccnc1)Nc1ccc([N+](=O)[O-])cc1,inactive
4,COC(=O)C(C)N(C(=O)Cc1ccccc1)c1c(C)cccc1C (stereo not given),inactive
5,CCCC(=O)Cl,inactive
6,C[N+](C)(C)CCCl,inactive
7,CCCCNP(N)(N)=S,inactive
8,Brc1ccccc1,inactive
9,COC(N)=O,inactive
10,C=CC(C)=O,inactive
11,CNC(C)Cc1ccccc1OC (stereo not given),inactive
12,O=C(Nc1ccccc1)Nc1cnns1,68.5 µM (active)
13,CC(Cl)C(C)Cl (stereo not given),inactive
14,Brc1ccc(Oc2ccccc2)cc1,inactive
15,CCOP(=O)(OCC)SCCSCC,inactive
16,Nc1ccc(N=Nc2ccc(-c3ccc(N=Nc4c(S(=O)(=O)O)cc5cc(S(=O)(=O)O)c(N=Nc6ccccc6)c(O)c5c4N)cc3)cc2)c(N)c1,inactive
17,CC(=O)NC1CCSC1=O (stereo not given),inactive
18,C=CC(=O)OCCCCO,inactive
19,O=[N+]([O-])C(Br)(CO)CO,inactive
20,CCOC(=O)C(Cl)C(C)=O (stereo not given),inactive

row,SMILES,Potency
1,C[C@H]1CNCCc2ccc(Cl)cc21,inactive
2,CCC(Cl)CCl (stereo not given),inactive
3,BrCCCCBr,inactive
4,COP(=S)(Oc1cc(Cl)c(Br)cc1Cl)c1ccccc1 (stereo not given),inactive
5,CN1[C@@H]2CC[C@H]1CC(OC(=O)c1cc(Cl)cc(Cl)c1)C2 (stereo not given in full),inactive
6,N#C/C(N)=C(/N)C#N,inactive
7,COCCOCCO,inactive
8,CCCCCCCCCCOC(=O)c1ccccc1C(=O)OCCCCCCCCCC,inactive
9,CCCN(CCC)c1c([N+](=O)[O-])cc(S(C)(=O)=O)cc1[N+](=O)[O-],inactive
10,OC(c1ccc(Cl)cc1)(c1ccc(Cl)cc1)c1cccnc1,inactive
11,CCCCC(O)(Cn1cncn1)c1ccc(Cl)cc1Cl (stereo not given),54.4 µM (active)
12,NNC(=O)c1cccnc1,inactive
13,CCOP(=O)(OCC)O/C(=C/Cl)c1ccc(Cl)cc1Cl,54.5 µM (active)
14,CC(=O)C(C)(C)C,inactive
15,CC(O)(CS(=O)(=O)c1ccc(F)cc1)C(=O)Nc1ccc(C#N)c(C(F)(F)F)c1 (stereo not given),29.8 µM (active)
16,c1ccc(C2CC2)c(OCC2=NCCN2)c1,inactive
17,COCC(C)N(C(=O)CCl)c1c(C)csc1C (stereo not given),inactive
18,O=C(C(Cl)(Cl)Cl)C(Cl)(Cl)Cl,inactive
19,CO/C=C(/C(=O)OC)c1ccccc1COc1cccc(C(F)(F)F)n1,2.17 µM (active)
20,C(=NC1CCCCC1)=NC1CCCCC1,2.45 µM (active) and 2.43 µM (active)
